Assay results reported in PubChem BioAssay (NCATS).
Several values for one entry are separate records, joined by “and”; a condition that tells them apart may be missing. Identical values can stand only once. Results filed as inconclusive are left out. Activity calls are given as the source filed them. Unless noted, the call rests on the fitted dose curve; in most records, active means well fitted curve in the direction sought with a large enough effect; inconclusive means small, poorly fitted or top-dose-only effect, or another doubt; inactive means no such curve, though single readings can be large; an effect the other way counts as inactive or inconclusive.

How the values were obtained:
[1] = Cell Viability - BJ (AID 421; calls by dose curve;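 further: potency means the concentration at half of the fitted maximal effect; cells exposed to compound for 40 hours at 37 °C before readout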); settings: BJ fibroblast viability, qHTS
Outline: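 Luminescent ATP signal (CellTiter-Glo, 20 min at room temperature) served as the read-out of viable BJ cells after 40 hours of compound treatment. Responses were scaled between DMSO and 100 uM tamoxifen, and AC50 values were obtained by Hill modeling.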

[2] = Cell Viability - Jurkat (AID 426;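 active means dose-dependent loss of cell ATP signal giving a full or clear fitted curve, ranked by lower potency value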;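 further: potency means the concentration at half of the fitted maximal effect; cells exposed to compound for 40 hours at 37 °C before ATP read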); settings: qHTS
Outline: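 Cytotoxicity was scored as loss of cellular ATP, measured by luciferase-based luminescence, in Jurkat clone E6-1 cells after 40 h compound treatment; tamoxifen and doxorubicin served as positive controls.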

[3] = Cell Viability - Hek293 (AID 427;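 active means compounds whose dose-response curve shows a full or clear partial loss of cell viability, called from curve shape rather than a numeric limit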;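 further: potency means the concentration at half of the fitted maximal effect; cells exposed to compound for 40 hours at 37 °C before reading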); settings: qHTS
Outline: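 Luminescent ATP read-out (CellTiter-Glo, 20 min RT) after 40 hr compound exposure at 37 °C in complete medium. Signal normalized to DMSO (basal) and 100 uM tamoxifen (100% inhibition); concentration-response fitted with the standard Hill equation to give AC50.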

[4] = Cell Viability - HepG2 (AID 433; calls by dose curve;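 further: potency means the concentration at half of the fitted maximal effect; potency for ATP loss meaning cytotoxicity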); settings: qHTS
Outline: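 ATP luminescence (CellTiter-Glo) after 40 h compound exposure, 37 °C, HepG2, 1500 cells/well, complete medium. Normalized: DMSO = basal, 100 uM tamoxifen = 100% inhibition. AC50 via standard Hill equation.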

[5] = Cell Viability - MRC5 (AID 434; calls by dose curve;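 further: potency means the concentration at half of the fitted maximal effect; cells exposed to compound for 40 hours at 37 °C; potency reflects cytotoxicity seen as loss of intracellular ATP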); settings: MRC5 lung fibroblast viability, qHTS
Outline: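 ATP luminescence read-out (CellTiter-Glo, 20 min RT) after 40 hr, 37 °C compound exposure of 1500 MRC5 cells/well. Data normalized to DMSO (basal) and 100 uM tamoxifen (100% inhibition); AC50 from standard Hill equation.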

[6] = Cell Viability - SK-N-SH (AID 435; calls by dose curve; further: potency means the concentration at half of the fitted maximal effect); settings: SK-N-SH neuroblastoma cell viability qHTS
Outline: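 CellTiter-Glo ATP luminescence, 20 min RT read; cells pre-plated 5 hr, compound 40 hr at 37 °C, 1500 cells/well, complete medium. Normalized DMSO = 0, 100 uM tamoxifen = 100% inhibition; Hill-fit AC50.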

[7] = Cell Viability - HUV-EC-C (AID 542); settings: HUV-EC-C endothelial cell viability, qHTS; series mostly up to 92.2 µM; further: on the % scale 0 is the no-effect control and ±100 the full control effect; nearly all actives have a fitted effect of over 35% in size
Outline: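 Concentration-dependent ATP loss in HUV-EC-C cells is the measure. Exposure lasts 40 hr at 37 °C; luminescence follows CellTiter-Glo addition, and Hill fits give AC50.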

[8] = Cellular Toxicity (caspase-3) HepG2 (AID 654); settings: HepG2 caspase-3 activation, luminescence, 0% = DMSO only, 100% = tamoxifen; series mostly up to 92.2 µM;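 further: cells exposed to compound for 16 hours before reading; 0% = DMSO alone and 100% = caspase signal from 100 µM tamoxifen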
Outline: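 Concentration-response AC50 values reflect caspase-3/7 induction in HepG2 cells after 16 hours of compound exposure, quantified by luminescence from liberated aminoluciferin and referenced to 100 uM tamoxifen as full stimulation.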

[9] = Cellular Toxicity (caspase-3) SK-N-SH (AID 661); settings: SK-N-SH caspase-3 activation, qHTS; series mostly up to 91.7 µM
Outline: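 Apoptosis readout in SK-N-SH neuroblastoma: Caspase-Glo 3/7 luminescence following 16 hr treatment in complete culture medium. Normalization used DMSO and 10 uM staurosporine controls.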

[10] = Cellular Toxicity (caspase-3) N2a (AID 665); settings: N2a cells, luminescence, normalized: DMSO 0%, 10 µM staurosporine 100%; series mostly up to 92.2 µM;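 further: compound exposure lasted 16 h at 37 °C before readout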
Outline: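 Concentration-response qHTS: compound-induced caspase-3/7 luminescence in N2a cells (16 h, 37 °C), relative to DMSO and 10 uM staurosporine controls; AC50 obtained using the standard Hill equation.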

[11] = Cellular Toxicity (caspase-3) NIH 3T3 (AID 666); settings: NIH 3T3 caspase-3 activation, apoptosis/toxicity; series mostly up to 92.2 µM;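 further: 0% = DMSO basal and 100% = 100 µM tamoxifen stimulation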
Outline: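 Activity: caspase-3/7 induction, NIH 3T3 cells, 16 hr treatment at 37°C, luminescent Caspase-Glo detection; AC50 via Hill equation.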

[12] = Cellular Toxicity (caspase-3) Renal Proximal Tubule (AID 667); settings: renal proximal tubule cells; series mostly up to 91.7 µM;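 further: cells exposed to compound for 16 hours at 37 °C before detection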
Outline: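 Luminescent caspase 3/7 signal from peptide-aminoluciferin cleavage measures apoptosis in freshly isolated rat kidney proximal tubule cells after 16 h compound exposure. Concentration-response data are normalized to DMSO and 10 uM staurosporine, and AC50 values come from Hill equation fits.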

[13] = MultiTox-Fluor Cytotoxicity Assay - LYMP1-003 - Dead Cells (AID 961); settings: LYMP1-003 lymphoblastoid cells, dead-cell protease fluorescence; series mostly up to 92.2 µM;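 further: 0% = DMSO and 100% = tetraoctylammonium bromide; nearly all actives have a fitted effect of over 70% in size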
Outline: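 Human lymphoblastoid LYMP1-003 cells (2500/well) were treated with compounds for 16 hr at 37 C in complete medium. Dead-cell protease release was read by bis-AAF-R110 fluorescence (Ex/Em 485/520). AC50 came from Hill fits, normalized to DMSO and 15 uM tetraoctylammonium bromide.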

[14] = Cell Viability - LYMP2-007 (AID 979); settings: LYMP2-007 lymphoblastoid cell viability; series mostly up to 92.2 µM;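 further: cells exposed to compound for 24 h before reading; 0% = DMSO only and the negative end = 92 µM tetraoctylammonium bromide; nearly all actives have a fitted effect of over 60% in size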
Outline: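 Measured via luciferase-based ATP quantitation: lymphoblastoid cells, 24 hr compound exposure at 37 C, AC50 from Hill fits.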

[15] = Cell Viability - LYMP1-002 - Assay at 24 hr (AID 993); settings: LYMP1-002 lymphoblastoid cells viability; series mostly up to 92.2 µM; further: on the % scale 0 is the no-effect control and ±100 the full control effect
Outline: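 Viability was judged from intracellular ATP using a luciferase read-out, following a 24-hour compound incubation at 37 C of lymphoblastoid cells seeded at 2500 per well. Concentration-response data were fitted to the Hill equation for AC50.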

[16] = qHTS Assay for Identification of Small Molecule Inducers of Hypoxia Response (AID 2120; active means well fitted curve in the direction sought with a large enough effect in the signal ratio, with a control signal flat, not every such curve was filed as active; the % refers to the signal ratio; further: 0% is about no effect); settings: hypoxia response reporter cells, beta-lactamase ratio readout; series mostly up to 104 µM
Outline: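 HRE-bla ME-180, 2500 cells/well, 0.5% dialyzed FBS medium; cpd titration, 17 h 37 degrees C; CCF4 2.5 h RT; Ex 405, Em 460/530 ratio -> %Activity, AC50.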

[17] = target: Peroxisome proliferator-activated receptor alpha (Homo sapiens) (UniProt Q07869); test: qHTS assay for small molecule agonists of the peroxisome proliferator-activated receptor alpha (PPARalpha) signaling pathway (AID 651778); settings: PathHunter PPARalpha complementation, chemiluminescence, 6 h; hits give high values; further: % of control where 0% means no effect
Peroxisome proliferator-activated receptor alpha (Homo sapiens), sequence (Q07869 whole entry, looked up, the tested form may be a part): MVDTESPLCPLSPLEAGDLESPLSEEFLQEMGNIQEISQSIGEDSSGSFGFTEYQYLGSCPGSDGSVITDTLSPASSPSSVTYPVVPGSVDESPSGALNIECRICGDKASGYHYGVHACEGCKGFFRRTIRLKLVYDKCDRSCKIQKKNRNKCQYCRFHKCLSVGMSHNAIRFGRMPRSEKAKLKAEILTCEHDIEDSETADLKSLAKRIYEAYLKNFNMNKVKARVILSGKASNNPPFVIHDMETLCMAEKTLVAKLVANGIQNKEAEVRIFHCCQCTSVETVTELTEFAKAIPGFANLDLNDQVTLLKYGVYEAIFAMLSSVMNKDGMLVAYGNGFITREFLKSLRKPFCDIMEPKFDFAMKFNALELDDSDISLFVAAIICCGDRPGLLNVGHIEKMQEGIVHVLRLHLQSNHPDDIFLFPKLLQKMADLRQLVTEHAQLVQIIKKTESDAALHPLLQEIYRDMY
Outline: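 Enzyme-fragment complementation assay in which ligand-bound PPARalpha translocates and forms an active enzyme that generates chemiluminescence. Cells were plated overnight, exposed to compound for 6 hr at 37 C, and then given detection reagent for 60 min at room temperature.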

[18] = qHTS assay for small molecule agonists of the antioxidant response element (ARE) signaling pathway measured by Nrf2-dependant transcriptional activity - cell viability counter screen (AID 720653; active means well fitted curve in the direction sought with a large enough effect in the repeat runs; an effect the other way counts as inactive or inconclusive; further: on the % scale 0 is the no-effect control and ±100 the full control effect); settings: ARE-bla HepG2 viability, CellTiter-Glo ATP luminescence, 16 h; hits give low values
Outline: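 ARE-bla HepG2 cells treated with compounds for 16 h at 37C; this counter screen measures viability as intracellular ATP by CellTiter-Glo luminescence after 30 min at room temperature.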

[19] = qHTS assay for cell viability of HEK293 cells (AID 743288); settings: ATP luminescence (CellTiter-Glo), 18 h, hits give low values; further: on the % scale 0 is the no-effect control and ±100 the full control effect; nearly all actives have a fitted effect of over 50% in size
Outline: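 ATP luminescence (CellTiter-Glo) reports metabolically competent cell number after parental HEK293 cells, 2,000/well, were treated with DMSO-dissolved compounds for 18 h at 37 C; reagent incubation 30 min, room temperature.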

[20] = qHTS assay for cell viability of the p53RE-bla HCT-116 cell line (AID 743292); settings: p53RE-bla HCT-116 viability, ATP luminescence, 16 h; series mostly up to 95 µM; further: on the % scale 0 is the no-effect control and ±100 the full control effect; nearly all actives have a fitted effect of over 55% in size
Outline: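 Readout: CellTiter-Glo luminescence after 30 min RT. Treatment: compounds in DMSO, 16 h, 37 C. Cells: CellSensor p53RE-bla HCT-116, 4,000/well, preincubated 5 h.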

N#C/C(N)=C(/N)C#N
inactive: Potency [1] > 92 µM | Potency [2] > 92 µM | Potency [3] > 92 µM | Potency [4] > 92 µM | Potency [5] > 92 µM | Potency [6] > 92 µM | Potency [7] | outcome [8] | Potency [9] | outcome [10] | Potency [11] | outcome [12] | Potency [13] | Potency [14] | Potency [15] | Potency [16] | max response [17] -0.162% | max response [18] -10.7% | max response [19] -0.0232% | Potency [20]

Nc1ccc([N+](=O)[O-])cc1[N+](=O)[O-]
inactive: Potency [1] > 92 µM | Potency [2] > 92 µM | Potency [3] > 92 µM | Potency [4] > 92 µM | Potency [5] > 92 µM | Potency [6] > 92 µM | Potency [7] | outcome [8] | Potency [9] | outcome [10] | Potency [11] | outcome [12] | Potency [13] | Potency [14] | Potency [15] | Potency [16] | max response [17] -8.48% | max response [18] -10.3% | max response [19] 2.24% | Potency [20]

[O-][Cl+]O
inactive: Potency [1] > 92 µM | Potency [2] > 92 µM | Potency [3] > 92 µM | Potency [4] > 92 µM | Potency [5] > 92 µM | Potency [6] > 92 µM | Potency [7] | outcome [8] | Potency [9] | outcome [10] | Potency [11] | outcome [12] | Potency [13] | Potency [14] | Potency [15] | Potency [16] | max response [17] 0.737% | max response [18] 3.42% | max response [19] -2.54% | Potency [20]

[N-]=[N+]=[N-]
inactive: Potency [1] > 92 µM | Potency [2] > 92 µM | Potency [3] > 92 µM | Potency [4] > 92 µM | Potency [5] > 92 µM | Potency [6] > 92 µM | Potency [7] | outcome [8] | Potency [9] | outcome [10] | Potency [11] | outcome [12] | Potency [13] | Potency [14] | Potency [15] | Potency [16] | max response [17] -3.11% | max response [18] -8.07% | max response [19] 0.516% | Potency [20]

C/C=C/C=O
inactive: Potency [1] > 92 µM | Potency [2] > 92 µM | Potency [3] > 92 µM | Potency [4] > 92 µM | Potency [5] > 92 µM | Potency [6] > 92 µM | Potency [7] | outcome [8] | Potency [9] | outcome [10] | Potency [11] | outcome [12] | Potency [13] | Potency [14] | Potency [15] | Potency [16] | max response [17] 10% | max response [18] -9.77% | max response [19] 5.69% | Potency [20]

S=C1NCCN1
inactive: Potency [1] > 92 µM | Potency [2] > 92 µM | Potency [3] > 92 µM | Potency [4] > 92 µM | Potency [5] > 92 µM | Potency [6] > 92 µM | Potency [7] | outcome [8] | Potency [9] | outcome [10] | Potency [11] | outcome [12] | Potency [13] | Potency [14] | Potency [15] | Potency [16] | max response [17] -2.28% and 8.96% | max response [18] 4.7% and 5.28% | max response [19] 4.6% and 3.06% | Potency [20]

N#CCCC#N
inactive: Potency [1] > 92 µM | Potency [2] > 92 µM | Potency [3] > 92 µM | Potency [4] > 92 µM | Potency [5] > 92 µM | Potency [6] > 92 µM | Potency [7] | outcome [8] | Potency [9] | outcome [10] | Potency [11] | outcome [12] | Potency [13] | Potency [14] | Potency [15] | Potency [16] | max response [17] -2.27% | max response [18] 1.41% | max response [19] -2.73% | Potency [20]

c1ccc(NNc2ccccc2)cc1
inactive: Potency [1] > 92 µM | Potency [2] > 92 µM | Potency [3] > 92 µM | Potency [4] > 92 µM | Potency [5] > 92 µM | Potency [6] > 92 µM | Potency [7] | outcome [8] | Potency [9] | outcome [10] | Potency [11] | outcome [12] | Potency [13] | Potency [14] | Potency [15] | Potency [16] | max response [17] -1.84% and -2.39% | max response [18] 0.997% and 18.6% | max response [19] 2.88% and -1.77% | Potency [20]

C=CC(=O)OCC(CC)CCCC (stereo not given)
inactive: Potency [1] > 92 µM | Potency [2] > 92 µM | Potency [3] > 92 µM | Potency [4] > 92 µM | Potency [5] > 92 µM | Potency [6] > 92 µM | Potency [7] | outcome [8] | Potency [9] | outcome [10] | Potency [11] | outcome [12] | Potency [13] | Potency [14] | Potency [15] | Potency [16] | max response [17] 4.79% and 0.332% | max response [18] -8.13% and 5.16% | max response [19] 1.71% and -12.5% | Potency [20]
